Test results: PubChem BioAssay AID1053173 (Broad Institute, 2014)
Out of some 1,500 compounds screened, about 390 (26%) were called active. How the calls were made is not given here. Only a sample is shown. Results with a measured potency or affinity are listed apart.

Biological target: Histone-lysine N-methyltransferase NSD2 (Homo sapiens) (UniProt O96028)
Assay: NSD2 methyltransferase inhibitors, dose response, biochemical, AlphaScreen, cherry-picked samples (AID 1053173)
Conditions: NSD2 H4 peptide methylation, 120 min; series mostly up to 10 µM

Chain of Histone-lysine N-methyltransferase NSD2 (Homo sapiens) (O96028 whole entry, looked up): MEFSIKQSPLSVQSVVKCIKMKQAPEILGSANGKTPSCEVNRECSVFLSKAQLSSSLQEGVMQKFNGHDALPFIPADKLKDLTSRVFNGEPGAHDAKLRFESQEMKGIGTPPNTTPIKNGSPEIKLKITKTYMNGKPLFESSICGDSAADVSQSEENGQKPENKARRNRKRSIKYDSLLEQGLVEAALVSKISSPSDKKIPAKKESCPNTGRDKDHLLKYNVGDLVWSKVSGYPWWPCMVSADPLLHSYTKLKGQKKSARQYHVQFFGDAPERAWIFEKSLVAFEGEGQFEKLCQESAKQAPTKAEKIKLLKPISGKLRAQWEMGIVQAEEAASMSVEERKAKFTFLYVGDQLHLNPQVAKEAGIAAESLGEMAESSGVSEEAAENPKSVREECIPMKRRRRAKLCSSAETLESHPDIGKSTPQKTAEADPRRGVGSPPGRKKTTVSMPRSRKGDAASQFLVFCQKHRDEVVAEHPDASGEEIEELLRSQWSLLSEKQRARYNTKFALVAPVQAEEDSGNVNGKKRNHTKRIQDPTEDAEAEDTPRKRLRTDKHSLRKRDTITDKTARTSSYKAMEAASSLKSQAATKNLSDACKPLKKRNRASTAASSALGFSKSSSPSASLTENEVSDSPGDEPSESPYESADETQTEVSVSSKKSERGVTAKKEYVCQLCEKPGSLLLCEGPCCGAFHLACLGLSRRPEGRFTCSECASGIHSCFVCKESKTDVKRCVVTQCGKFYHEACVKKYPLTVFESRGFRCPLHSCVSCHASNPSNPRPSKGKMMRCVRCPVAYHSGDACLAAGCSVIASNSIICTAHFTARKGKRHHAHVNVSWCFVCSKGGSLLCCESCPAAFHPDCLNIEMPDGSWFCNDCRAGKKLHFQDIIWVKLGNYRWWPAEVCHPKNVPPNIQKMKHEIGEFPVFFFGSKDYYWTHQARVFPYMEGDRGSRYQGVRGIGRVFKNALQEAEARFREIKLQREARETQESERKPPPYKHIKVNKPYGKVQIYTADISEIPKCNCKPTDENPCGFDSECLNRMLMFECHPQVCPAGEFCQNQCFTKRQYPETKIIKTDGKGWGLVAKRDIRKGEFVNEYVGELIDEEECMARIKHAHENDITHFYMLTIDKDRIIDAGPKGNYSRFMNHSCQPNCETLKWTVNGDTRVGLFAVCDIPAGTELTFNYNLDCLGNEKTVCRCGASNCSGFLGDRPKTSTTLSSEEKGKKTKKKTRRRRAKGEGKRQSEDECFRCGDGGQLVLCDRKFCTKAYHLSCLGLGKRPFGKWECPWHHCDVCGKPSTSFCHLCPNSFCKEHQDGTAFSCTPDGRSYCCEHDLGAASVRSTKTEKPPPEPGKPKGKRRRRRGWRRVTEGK

outcome, inactive:
Nc1ncnc(NCc2ccccc2)c1[N+](=O)[O-]
COc1ccc(COc2ncnc3ccc(Br)cc23)cc1F
COc1ccc(CCNC(=O)C2CCN(C(=O)c3ccccc3C)CC2)cc1
Cc1cccc(N(CC(=O)NC(C)(C)C)C(=O)CS(=O)CC(=O)Nc2ccc3c(c2)OCO3)c1 (stereo not given)
CC(=O)N1CCN(Cc2nc3cc(NC(=O)Cn4nc(C)c5ccccc5c4=O)ccc3n2C)CC1
[O-][n+]1cccc2c(Br)cc(Br)c(O)c21
OC(COc1ccc2ccccc2c1Cl)CN1CCOCC1 (stereo not given)
CCCCN(CC)CCNC(=O)CN(C)S(=O)(=O)c1ccc2c(c1)c(=O)n(C)c(=O)n2C
Cc1ccc(C(=O)Nc2ccc(CC(=O)O)cc2)o1
CCCc1cc(Nc2ccccc2C)n2ncnc2n1
N#Cc1c(SCC(=O)OCc2ccccc2)nsc1SCC(=O)OCc1ccccc1
Cc1cc(Cl)ccc1OCCCC(=O)N1CCOCC1
CCN(CC)Cc1c(O)c(Cl)cc2c(C)cc(=O)oc12
O=S(=O)(c1ccc(-c2nnco2)cc1)N1CCCCC1
O=C(c1ccc(N2CCOCC2)c([N+](=O)[O-])c1)N1CCN(Cc2ccccc2)CC1
O=C1CC(N2CCOCC2)=NN1c1ccc([N+](=O)[O-])cc1
O=C(CSc1nnc2ccccn12)NNC(=O)c1ccc([N+](=O)[O-])cc1
c1cc(-c2ccoc2)n2ccnc2c1
CCN1C(=O)c2ccccc2S(=O)(=O)c2ccc(C(=O)NC(C)C)cc21
CC1CN(Cc2c(O)ccc3c(=O)c(-c4ccccc4Cl)coc23)CC(C)O1 (stereo not given)
CCCCN1C(=O)C(=Nc2cccc3cnccc23)c2ccccc21
CN(C)CCNc1nc(-c2ccco2)c2c(c1C#N)CC(C)(C)OC2
COc1ccc(C2CC(c3ccc(Cl)cc3)=NN2C(C)=O)cc1 (stereo not given)
Cc1ccnc(N2CCC(C(=O)NC3CCCCCC3)CC2)n1
NC(=O)c1[nH]cnc1N=NN(CCO)Cc1ccccc1
CC(Oc1ccc(Cl)cc1Cl)C(=O)NC(Cc1ccccc1)C(=O)O (stereo not given)
O=C(NCc1cccnc1)c1ccc2c(c1)OCO2
CS(=O)(=O)N(CC(=O)NCc1ccc2c(c1)OCO2)c1cccc(Cl)c1
C=CCOc1ccc(NC(=O)C2CC(=O)N(C(C)C)C2)cc1 (stereo not given)
Oc1cccc(C=NCc2ccccc2)c1
Oc1ccc(NCc2cccc(OCc3ccc(F)cc3)c2)cc1
Cc1cccc(C(=O)NCC(=O)OCc2nnc(-c3ccccc3)o2)c1
COc1ccccc1NC(=O)C(C)OC(=O)CCNS(=O)(=O)c1cccc(C(F)(F)F)c1 (stereo not given)
O=C(NCc1ccco1)c1nc(-c2ccccc2)n(-c2ccccc2)n1
CCOc1cc(N2CCOCC2)c(OCC)cc1NC(C)C(=O)N1CCN(CC)CC1 (stereo not given)
CCCC(=O)c1ccc(O)cc1O
Cc1nc(COC(=O)c2cc(O)c3ccccc3c2O)cs1
COCCN1CC(=O)N2C(c3cccc(C)c3)c3[nH]c4ccccc4c3C[C@H]2C1=O (stereo not given in full)
COc1ccc(C2CC(=O)c3c(C)nc(N4CCN(c5ccccc5)CC4)nc3C2)cc1 (stereo not given)
CCOCCCNC(=O)Cn1cc2c(n1)-c1c(oc(C(=O)N3CCCC3)c1C)CC2
O=C(NC1CCCC1)c1cc(-c2ccc(Cl)cc2Cl)on1
CC1CN(C(=O)COC(=O)/C=C/c2ccccc2)CC(C)O1 (stereo not given)
Cc1cccc(OCCn2c(=S)[nH]c3ccccc32)c1
Cc1cccc(Nc2nc(NCc3ccco3)nc(N)c2[N+](=O)[O-])c1
CC1=CCC2C(=O)N(c3cccc(C(=O)N(C)C4CCCCC4)c3)C(=O)C2C1 (stereo not given)
CCN(CC)CCOc1ccc(C=NNc2nc3c([nH]2)c(=O)n(C)c(=O)n3C)cc1
COc1ccc(CNC(=O)c2nnn(-c3cccc(C(F)(F)F)c3)c2N)cc1
CC(=O)Nc1ccc(C(=O)OCC(=O)/C(C#N)=C(\C)N)cc1
O=C(Nc1nccs1)c1ccc2nccnc2c1
CC1CCCCC1NC(=O)COC(=O)c1ccc2c(=O)n3c(nc2c1)CCC3 (stereo not given)
Cc1ccc(NC(=O)CCN2CCN(C/C=C/c3ccccc3)CC2)cc1C
CCCCOc1ccc(-c2ncc(N)cn2)cc1
O=C(O)CC1S/C(=N/N=C/c2ccc(-c3ccc(Cl)cc3[N+](=O)[O-])o2)NC1=O (stereo not given)
COc1ccccc1OCC(=O)Nc1ccccc1C(=O)N1CCCC1
COc1ccccc1NC(=O)c1ccc(-n2cccn2)nc1
CC12CC3(C)CC(C)(C1)CC(C(=O)NC1=NCCS1)(C2)C3
Cc1oc(-c2cccs2)nc1CN1CCN(C2CCCC2)C(CCO)C1 (stereo not given)
COC(=O)c1nn(C)c(=O)[nH]c1=O
CC(=O)c1c(C)[nH]c(C(=O)CSc2nnc(-c3ccco3)n2Cc2ccccc2)c1C
CC1=NN(c2ccc(S(=O)(=O)O)cc2Cl)C(=O)C1
CCCCN(C)C(=O)C1CCN(Cc2cccc(OCc3ccccc3)c2)CC1
O=C(NCc1ccc(F)cc1)C1CCCN1S(=O)(=O)c1ccccc1C(F)(F)F (stereo not given)
CCN1CCCC1CNC(=O)c1ccc2c(c1)N(Cc1cccc(Cl)c1)C(=O)c1ccccc1S2(=O)=O (stereo not given)
COC(=O)c1sc(S(=O)(=O)Nc2ccc(C)c(C)c2)c(C(=O)OC)c1C
COc1cc2c(oc(=O)c3cc(C)cc(OC)c32)c2c(C3OC(C)C(O)C(C)(O)C3O)ccc(O)c12 (stereo not given)
COc1cccc(C2c3c(oc4ccccc4c3=O)C(=O)N2CCCN(C)C)c1OC (stereo not given)
Cc1[nH][nH]c(=O)c1C(c1ccc2c(c1)OCO2)c1c(C)[nH][nH]c1=O
Cc1cccc(C)c1NC(=S)N(CCCN1CCN(C)CC1)Cc1cccs1
O=C(Cc1ccc(Br)cc1)Nc1ncc([N+](=O)[O-])s1
O=C(COC(=O)c1ccc([N+](=O)[O-])s1)Nc1ccccc1
